The record followed here is the supplement of paper PMC4723716.

Structures are written as SMILES. ± gives the uncertainty stated by the source. The full ranking holds about 9,900 compounds; the median of “viability index relative to DMSO control” is about 1, and the lowest 2% start at about 0.85. Only a selection was taken, and the lowest values are over-represented in it overall.

For the experiment, the system named is Plasmodium falciparum NF54 stage V gametocytes. The experiment in a line: viability index relative to DMSO control (fraction); higher = less gametocyte killing. The note with it: 2.5 µM, incubation time: 72 h. An outline of the steps: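 P. falciparum NF54 stage V gametocytes (serum-free medium, 0.75% gametocytemia, 1.25% hematocrit) were exposed to compound at 2.5 µM for 72 hr at 37°C under low oxygen, then stained with MitoTracker Red CMXRos and saponin for one to two hours. Red particles of 20–70 µm2 in one field per well were counted, and the viability index is that count scaled to the plate mean of solvent-only wells.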

Setting [1] is: library set: Broad Institute DOS.

For `O=C(C[C@H]1CC[C@H]2[C@@H](COC[C@@H](O)CN2Cc2nccs2)O1)NCc1ccccc1Cl`, the viability index under setting [1] turned out to be 1.1 ± 0.03. On the same count and under the same terms, the figure for `COc1ccccc1CN1C[C@@H](C)[C@H](OC)CN(C)C(=O)c2cc(NC(=O)Nc3ccccc3OC)ccc2OC[C@H]1C` is 1.02 ± 0.091.

As for `Cc1cccc(S(=O)(=O)N2CC[C@@H]3[C@H](CO)Nc4ccc(-c5ccccc5F)cc4[C@@H]32)c1`, the viability index under setting [1] was found to be 1.06 ± 0.03. Still for that read-out and setting: the figure for `CC(C)CC#Cc1ccc([C@@H]2[C@@H](CO)N3CCCCN(C(=O)Nc4ccccc4)C[C@H]23)cc1` is 0.844 ± 0.032. Where the note is “library set: Broad Institute Blood Stage”, `C[C@H]1CN([C@@H](C)CO)C(=O)c2c(c3ccccc3n2C)-c2ccccc2CO[C@H]1CN(C)S(=O)(=O)c1ccc(C(F)(F)F)cc1` had a viability index of 0.705 ± 0.04. In turn, `CN1C(=O)c2cc(NC(=O)c3cccc(F)c3)ccc2OC[C@@H]2O[C@H](CC(=O)NCc3ccccc3Cl)CC[C@H]21` returned a viability index under setting [1] of 1.13 ± 0.036. Same read-out and setting: the figure for `CC(C)C#Cc1ccc([C@@H]2[C@H]3CN(C(=O)Cc4ccccc4)CC(=O)N3[C@H]2CO)cc1` is 0.864 ± 0.047.

Under setting [1], `CO[C@H]1CN(C)C(=O)c2cc(NC(=O)c3ccc(F)cc3)ccc2OC[C@@H](C)N(C(=O)CC2CC2)C[C@H]1C` showed a viability index of 1.099 ± 0.004. Consider `COc1ccc2c3c([nH]c2c1)[C@H](CO)N(C[C@]31CN(C1)C(=O)Cc1cccnc1)S(C)(=O)=O`, for which the viability index under setting [1] is 1.08 ± 0.04.

Under setting [1], `Cc1noc(C)c1S(=O)(=O)N(C)C[C@@H]1OCCCC[C@@H](C)Oc2ccc(N(C)C)cc2C(=O)N([C@@H](C)CO)C[C@H]1C` displayed a viability index of 0.635 ± 0.13. Same read-out and setting: the value for `COCC(=O)N1[C@@H]2CN(C)c3ccccc3[C@@H]2[C@@H]1CO` was 1.05 ± 0.034; that for `COc1ccc2c3c([C@@H](CO)NC[C@]33CN(CC4CCOCC4)C3)n(C)c2c1` was 1.07 ± 0.029. Still for that read-out and setting: the value for `COc1ccc2c3c([C@@H](CO)N(C[C@]33CN(Cc4ccccc4F)C3)C(=O)Nc3ccc(F)cc3)n(C)c2c1` was 0.791 ± 0.066; that for `C[C@@H]1CN([C@@H](C)CO)C(=O)Cc2cc(NC(=O)CCC(F)(F)F)ccc2O[C@@H]1CN(C)CC1CC1` was 1.04 ± 0.075; that for `CCc1csc(N2[C@H](CO)[C@H](c3ccccc3)[C@@H]2CNC)n1` was 0.372 ± 0.18. Same read-out and setting: the value for `COc1ccc(CN(C)C[C@@H]2Oc3ccc(NC(=O)Nc4ccc5c(c4)OCO5)cc3CC(=O)N([C@H](C)CO)C[C@@H]2C)cc1` was 0.983 ± 0.077; that for `C[C@H]1CN([C@@H](C)CO)C(=O)c2ccccc2-c2ccccc2CO[C@@H]1CN(C)C(=O)[C@@H]1CCCN1C` was 0.946 ± 0.043.

In turn, `C[C@@H]1CN([C@@H](C)CO)C(=O)c2cc(NS(=O)(=O)c3cn(C)cn3)ccc2O[C@H]1CN(C)S(=O)(=O)c1ccc(F)cc1` displayed a viability index under setting [1] of 1.06 ± 0.038. Compound `COc1ccc(-c2ccc3c(c2)[C@@H]2[C@@H](CCN2C(=O)c2cccc(F)c2)[C@@H](CO)N3)cc1` showed a viability index under setting [1] of 0.996 ± 0.08. `COc1ccccc1-c1ccc2n(c1=O)C[C@@H]1[C@@H](CO)[C@H](C(=O)N3CCOCC3)[C@H]2N1CC1CC1` yielded a viability index under setting [1] of 1.04 ± 0.016. Still for that read-out and setting: the figure for `C[C@@H]1C/C=C/C[C@@H](c2cccc(Cl)c2)NC(=O)[C@H](Cc2ccccc2)N(C)C(=O)c2ccccc2O1.C[C@@H]1C/C=C\C[C@@H](c2cccc(Cl)c2)NC(=O)[C@H](Cc2ccccc2)N(C)C(=O)c2ccccc2O1` is 0.94 ± 0.029; for `N#C[C@H]1[C@H](c2ccccc2C2=CCCCC2)[C@@H](CO)N1S(=O)(=O)c1ccccc1` it is 0.757 ± 0.1; for `CN1C(=O)c2cc(NC(=O)c3ccc(F)c(F)c3)ccc2OC[C@@H]2O[C@H](CC(=O)N3CCCCC3)CC[C@H]21` it is 0.986 ± 0.14.

For `CC(C)C[C@H]1COCc2cn(nn2)CC[C@@H](Cc2ccc(Cl)cc2)C(=O)N1`, the viability index under setting [1] worked out at 0.955 ± 0.036. Still for that read-out and setting: the value for `C[C@H]1CN([C@@H](C)CO)C(=O)c2cccc(NC(=O)C3CCOCC3)c2O[C@@H]1CN(C)C(=O)Nc1cccc2ccccc12` was 1.03 ± 0.11; that for `CN(C)CC(=O)N1[C@H](C#N)[C@@H](c2ccc(C#CC3CCCCC3)cc2)[C@H]1CO` was 1.05 ± 0.039. On the same count and under the same terms, the figure for `C[C@H]1CN([C@@H](C)CO)C(=O)Cc2cc(NC(=O)CCC(F)(F)F)ccc2O[C@H]1CN(C)CC1CC1` is 1.0278 ± 0.00041; for `COc1ccc2c3c([C@@H](CO)N(C[C@]33CCN(CC3)S(C)(=O)=O)C(=O)CN(C)C)n(C)c2c1` it is 0.956 ± 0.029.

On to `O=C(C[C@@H]1C=C[C@@H](NC(=O)C2CCC2)[C@@H](CO)O1)NC1CCCCC1`, for which the viability index under setting [1] stood at 1.16 ± 0.096.

Turning to `COc1ccc([C@@H]2C/C=C\C[C@H](c3ccc(F)cc3)NC(=O)CCC(=O)N2)c(OC)c1`, the viability index under setting [1] was found to be 1.015 ± 0.01. Same read-out and setting: the value for `O=C(Nc1ccccc1F)N1CCCCN2[C@H](CO)[C@@H](c3ccc(/C=C/c4ccccc4)cc3)[C@H]2C1` was 0.859 ± 0.037; that for `C[C@H](CO)N1C[C@H](C)[C@@H](CN(C)C(=O)Nc2ccc(C(F)(F)F)cc2)Oc2ccc(NS(=O)(=O)c3ccc(Cl)cc3)cc2CC1=O` was 0.917 ± 0.088; that for `CO[C@H](CN(C)C(=O)c1cnccn1)[C@H](C)CN([C@H](C)CO)S(=O)(=O)c1ccccc1` was 0.948 ± 0.067. Regarding `C/C=C/c1ccc([C@H]2[C@H]3CNC[C@@H]2N3S(=O)(=O)Cc2ccccc2)cc1`, the viability index under setting [1] worked out at 1.06 ± 0.047. On to `COCC(=O)Nc1ccc2c(c1)C(=O)N(C)[C@@H]1CC[C@H](CC(=O)N3CCc4ccccc4C3)O[C@@H]1CO2`, for which the viability index under setting [1] stood at 1.0023 ± 0.00098. The same measure, in the same setting: the value for `C[C@@H]1CN([C@@H](C)CO)C(=O)c2ccccc2-c2ccccc2CO[C@H]1CN(C)C(=O)c1cc(Cl)cc(Cl)c1` was 0.937 ± 0.19. As for `COc1ccc2c3c([nH]c2c1)[C@H](CO)N(C[C@]31CN(CC2CC2)C1)C(=O)CN(C)C`, under setting [1], the viability index was found to be 1.07 ± 0.032. Still for that read-out and setting: the value for `O=C(NC[C@@H]1[C@H](c2ccccc2)[C@@H](CO)N1C(=O)C1CCC1)NC1CCCC1` was 0.976 ± 0.12; that for `Cc1noc(C)c1NC(=O)N(C)C[C@H]1Oc2ccc(NC(=O)Cc3cn(C)c4ccccc34)cc2CC(=O)N([C@H](C)CO)C[C@@H]1C` was 1.04 ± 0.045. Same read-out and setting: the value for `O=C(C[C@@H]1CC[C@H]2NC[C@@H](O)COC[C@@H]2O1)NC1Cc2ccccc2C1` was 0.9847 ± 0.0032; that for `COc1ccc2c3c([C@@H](CO)N(C)C[C@]33CCN(CC3)C(=O)CN3CCOCC3)n(C)c2c1` was 0.9699 ± 0.0061; that for `COc1ccc2c3c([C@H](CO)N(C[C@]33CCN(CC3)C(=O)c3ccccc3)C(=O)c3ccccc3)n(C)c2c1` was 0.979 ± 0.13. The compound `CNC[C@H]1OCCCC[C@@H](C)Oc2ccc(NC(=O)Nc3ccc(OC)cc3)cc2C(=O)N([C@@H](C)CO)C[C@@H]1C` showed a viability index under setting [1] of 0.965 ± 0.12. Same read-out and setting: the value for `Cc1ccccc1-c1ccc([C@H]2[C@H](CO)N3CCCCN(S(=O)(=O)Cc4ccccc4)C[C@@H]23)cc1` was 0.924 ± 0.034; that for `CC(C)C#Cc1ccc([C@H]2[C@@H](CO)N3C(=O)CN(C(=O)Cc4ccccc4)C[C@H]23)cc1` was 0.848 ± 0.025; that for `COc1ccc2c3c([nH]c2c1)[C@@H](CO)N(C[C@]31CN(C1)C(=O)Cc1cccnc1)S(C)(=O)=O` was 1.06 ± 0.048.
